Reference: PubChem BioAssay (NCATS)
Results filed as inconclusive are left out. Where a call stands in place of a potency, no number is given. A number with no mark means an inactive call. Active and inactive are the calls of the source. Calls come from the whole dose curve; as a rule, active = well fitted curve in the direction sought with a large enough effect; inconclusive = small, poorly fitted or top-dose-only effect, or another doubt; inactive = no such curve, though single readings can be large; an effect the other way counts as inactive or inconclusive.

How the values were obtained:
[1] = Primary qHTS for inhibitors of nuclear receptor binding SET domain protein 2 (NSD2) in an isogenic RCH-ACV NSD2 p.E1099K mutant (9B) (AID 1645876)
[2] = Primary qHTS for inhibitors of nuclear receptor binding SET domain protein 2 (NSD2) in an RCH-ACV wild type WT cells (2C) (AID 1645877)
Note: nearly all actives have a fitted effect of over 70% in size.
Potency is the fitted concentration of half-maximal effect.

In the case of `C[C@H]1C(=O)O[C@H]2[C@H](O)[C@]34C5OC(=O)[C@]3(O[C@@H]3OC(=O)[C@H](O)C34[C@H](C(C)(C)C)[C@H]5O)C12O` (some centres not stated), the Potency [1] is reported as “inactive” and the Potency [2] is reported as “inactive”.

For `COC(=O)C1(C)CCC(O)C2(C)c3cc(O)c(C(C)C)cc3C(O)C(OC(C)=O)C12` (configuration not stated), the Potency [1] was “inactive” and the Potency [2] was “inactive”.

With `CN1[C@@H]2CC[C@H]1CC(OC(=O)C1C=Nc3ccccc31)C2` (some centres not stated) the Potency [1] was “inactive” and the Potency [2] was “inactive”.

In the case of `COCC1OC(=O)c2coc3c2C1(C)C1=C(C3=O)C2CCC(=O)C2(C)CC1O` (configuration not stated), the Potency [1] is reported as “inactive” and the Potency [2] is reported as “inactive”.

With `N#CC(OC1OC(COC2OC(CO)C(O)C(O)C2O)C(O)C(O)C1O)c1ccccc1` (configuration not stated) the Potency [1] was “inactive” and the Potency [2] was “inactive”.

In the case of `COc1c(C(C)C)cc2c(c1O)[C@@]1(C(=O)O)CCCC(C)(C)C1CC2` (some centres not stated), the Potency [1] is reported as “inactive” and the Potency [2] is reported as “inactive”.

In the case of `COC1CC(OC2CCC3(C=O)C(CCC4C3CCC3(C)C(C5=CC(=O)OC5)CCC43O)C2)OC(C)C1OC1OC(CO)C(O)C(O)C1O` (configuration not stated), the Potency [1] is reported as 85.8 nM (active) and the Potency [2] is reported as 153 nM (active).

For `C/C=C(\C)C(=O)OC1CC2C(C)(C)OC(=O)CC(OC(C)=O)C2(C)C2CC(OC(=O)C(C)C)C3(C)C(c4ccoc4)CC4OC43C12C` (configuration not stated), the Potency [1] was “inactive” and the Potency [2] was “inactive”.

In the case of `CN1C(=O)N(c2ccc(C#N)c(C(F)(F)F)c2)C(=O)[C@]1(CO)c1ccccc1`, the Potency [1] is reported as “inactive” and the Potency [2] is reported as “inactive”.

With `CN1[C@H]2C[C@H](OC(=O)[C@H](CO)c3ccccc3)C[C@@H]1[C@@H](O)C2` the Potency [1] was “inactive” and the Potency [2] was “inactive”.

With `Oc1ccc2c3c1O[C@H]1[C@H](N(CCCl)CCCl)CC[C@@]4(O)[C@@H](C2)N(CC2CC2)CC[C@]314` the activity change, negative = viability loss [1] was -5.8% [at 9.23 µM] and the activity change, negative = cell killing [2] was -7.37% [at 9.23 µM].
